Test results published in PubChem BioAssay (NCATS).
Values joined by “and” are separate entries in the source; they are usually repeats but may differ in a detail not shown here. Equal values may be shown once. Inconclusive results are not listed. Active and inactive are the calls of the source. The call rests on the fitted dose curve; in most records, active means well fitted curve in the direction sought with a large enough effect; inconclusive means small, poorly fitted or top-dose-only effect, or another doubt; inactive means no such curve, though single readings can be large; an effect the other way counts as inactive or inconclusive.

Tests used:
[1] = tested on: Zika virus NS2B-NS3 protease (unlinked complex); test: Primary screen GU Rhodamine qHTS for Zika virus inhibitors: Unlinked NS2B-NS3 protease assay (AID 1347159); further: on the % scale 0 is the no-effect control and ±100 the full control effect; nearly all actives have a fitted effect of over 60% in size
Procedure, shortened: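 A qHTS format was used, with compound concentrations ranging up to 114 microM. Each compound was preincubated with 25 nM NS2B-NS3 protease, and the substrate was then added at 1.5 microM. Curves were fitted with a 4-parameter Hill model.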

[2] = tested on: Zika virus NS2B-NS3 protease (linked construct); test: Primary screen NINDS Rhodamine qHTS for Zika virus inhibitors (AID 1347160); further: nearly all actives have a fitted effect of over 55% in size; on activity change, negative = inhibition: on the % scale 0 is the no-effect control and ±100 the full control effect
Procedure, shortened: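 Kinetic fluorescence (Ex 480 nm, Em 540 nm) over 15 min with 1.5 microM Rhodamine110 peptide and 25 nM linked protease.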

[3] = target: Calcium and integrin-binding protein 1 (Homo sapiens) (UniProt Q99828); test: Primary qHTS for Identification of Calcium Integrin Binding Protein 1 (CIB1) Competitor (AID 1508620);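 further: GST tagged CIB1 binding a fluorescein labelled alphaIIb integrin peptide tracer; top concentration of the series differs between compounds; on the % scale 0 is the no-effect control and ±100 the full control effect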
Calcium and integrin-binding protein 1 (Homo sapiens), sequence (Q99828 whole entry, looked up): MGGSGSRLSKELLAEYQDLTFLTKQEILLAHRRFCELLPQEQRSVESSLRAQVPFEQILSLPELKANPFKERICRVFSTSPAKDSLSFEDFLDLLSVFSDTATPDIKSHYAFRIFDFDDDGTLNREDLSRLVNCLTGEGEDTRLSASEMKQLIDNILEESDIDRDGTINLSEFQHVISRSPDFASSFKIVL
Procedure, shortened: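 CIB1-GST (1 uM final) and compound incubated 15 min at room temperature before adding FITC-alphaIIb peptide tracer (100 nM final). Competition for binding read by fluorescence polarization (ex 480, em 540) after another 15 min at room temperature.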

[4] = Primary qHTS for inhibitors of nuclear receptor binding SET domain protein 2 (NSD2) in an isogenic RCH-ACV NSD2 p.E1099K mutant (9B) (AID 1645876); further: potency means the concentration at half of the fitted maximal effect; nearly all actives have a fitted effect of over 70% in size
[5] = Primary qHTS for inhibitors of nuclear receptor binding SET domain protein 2 (NSD2) in an RCH-ACV wild type WT cells (2C) (AID 1645877); further: nearly all actives have a fitted effect of over 70% in size; further: potency means the concentration at half of the fitted maximal effect
[6] = target: Glutathione peroxidase 1 (Homo sapiens) (UniProt P07203); test: Primary qHTS Assay for Inhibitors of Recombinant Selenoprotein Glutathione Peroxidase 1 (GPX1) (AID 1845191); further: nearly all actives have a fitted effect of over 65% in size
Glutathione peroxidase 1 (Homo sapiens), sequence (P07203 whole entry, looked up): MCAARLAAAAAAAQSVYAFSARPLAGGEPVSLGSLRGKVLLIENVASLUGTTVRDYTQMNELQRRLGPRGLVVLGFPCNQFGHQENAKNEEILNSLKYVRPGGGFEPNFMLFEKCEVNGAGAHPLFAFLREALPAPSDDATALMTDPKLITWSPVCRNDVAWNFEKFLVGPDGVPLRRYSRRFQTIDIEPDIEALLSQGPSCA
Procedure, shortened: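 10 nM GPX1 + cpd, 30 min RT; start w/ 1 mM GSH, 0.5 mM cumene hydroperoxide, 0.5 mM NADPH, 100 nM GR, 0.01% BSA; buffer 50 mM Tris-HCl pH 7.5, 2 mM EDTA, 150 mM NaCl; Fl 340/450, 0 & 15 min.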

[7] = target: Phospholipid hydroperoxide glutathione peroxidase GPX4 (Homo sapiens) (UniProt P36969); test: Primary qHTS Assay for Inhibitors of Recombinant Selenoprotein Glutathione Peroxidase 4 (GPX4) (AID 1845192); details: outcome: dose series up to 50 µM unless noted; further: nearly all actives have a fitted effect of over 65% in size; on activity change, negative = inhibition: on the % scale 0 is the no-effect control and ±100 the full control effect
Phospholipid hydroperoxide glutathione peroxidase GPX4 (Homo sapiens), sequence (P36969 whole entry, looked up): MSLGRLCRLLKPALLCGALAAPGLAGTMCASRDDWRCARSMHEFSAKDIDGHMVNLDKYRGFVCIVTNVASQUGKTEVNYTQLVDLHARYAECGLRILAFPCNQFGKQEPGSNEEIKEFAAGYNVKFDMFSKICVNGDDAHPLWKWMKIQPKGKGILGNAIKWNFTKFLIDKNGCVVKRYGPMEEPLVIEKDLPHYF
Procedure, shortened: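 NADPH consumption, followed by fluorescence at 340/450 nm between 0 and 15 min, reports GPX4 activity via coupled glutathione reductase (100 nM). Enzyme 200 nM was pre-exposed to compound 30 min; 0.5 mM cumene hydroperoxide and 1 mM GSH served as substrates.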

[8] = target: Luciferin 4-monooxygenase (Photinus pyralis) (UniProt P08659); test: Primary firefly luciferase (FLuc) qHTS assay for identification of artifact compounds. (AID 1845220); further: nearly all actives have a fitted effect of over 60% in size;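 on activity change, negative = inhibition: plate controls were DMSO vehicle for no effect and no enzyme for full effect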
Procedure, shortened: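 FLuc 10 nM; luciferin 10 uM; ATP 10 uM; Tris-acetate pH 7.6, Mg-acetate 10 mM; 15 min RT preincubation; 5 min reaction; luminescence.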

[9] = tested on: Nanoluciferase (engineered Oplophorus gracilirostris luciferase); test: Primary Nanoluciferase (NLuc) qHTS assay for identification of artifact compounds. (AID 1845222);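 further: NLuc secreted into diluted conditioned medium of S16 cells; 0% = DMSO and -100% = no enzyme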
Procedure, shortened: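 NLuc from S16 cell medium (1:55) plus test compounds, 15 min, room temperature. Luminescence after Nano-Glo (1:100) addition, 5 min.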

CASKI = test: Primary qHTS to identify gynecologic anti-cancer compounds using libraries of approved drugs and bioactive compounds (AID 1345084); details: Gynecologic cancer cell panel viability, ATPlite luminescence, 48 h; series mostly up to 57.5 µM; further: nearly all actives have a fitted effect of over 55% in size; further: potency means the concentration at half of the fitted maximal effect; on activity change, negative = cytotoxicity: on the % scale 0 is the no-effect control and ±100 the full control effect
Procedure, shortened: (§1)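 In this quantitative HTS, cell killing is estimated from loss of ATP-dependent luciferase light. Cells see five compound concentrations over a 48 h exposure.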

Es-2 = test: as above; details: Gynecologic cancer cell panel viability, ATPlite luminescence, 48 h; series mostly up to 57.5 µM
Procedure, shortened: as §1

HeLa = test: as above; details: Gynecologic cancer cell panel viability, ATPlite luminescence, 48 h; series mostly up to 57.5 µM
Procedure, shortened: as §1

Hek293T = test: as above; details: Gynecologic cancer cell panel viability, ATPlite luminescence, 48 h, control line for the selectivity index; series mostly up to 57.5 µM
Procedure, shortened: as §1

JEG-3 = test: as above; details: Gynecologic cancer cell panel viability, ATPlite luminescence, 48 h; series mostly up to 57.5 µM
Procedure, shortened: as §1

OV90 = test: as above; details: Gynecologic cancer cell panel viability, ATPlite luminescence, 48 h; series mostly up to 57.5 µM
Procedure, shortened: as §1

PA-1 = test: as above; details: Gynecologic cancer cell panel viability, ATPlite luminescence, 48 h; series mostly up to 57.5 µM
Procedure, shortened: as §1

Tov-21-G = test: as above; details: Gynecologic cancer cell panel viability, ATPlite luminescence, 48 h; series mostly up to 57.5 µM
Procedure, shortened: as §1

Tov112D = test: as above; details: Gynecologic cancer cell panel viability, ATPlite luminescence, 48 h; series mostly up to 57.5 µM
Procedure, shortened: as §1

C33A = test: as above; details: Gynecologic cancer cell panel viability, ATPlite luminescence, 48 h; series mostly up to 57.5 µM
Procedure, shortened: as §1

[10] = Primary fluorescence-based thiol-reactive (MSTI) qHTS assay for identification of artifact compounds. (AID 1845221); further: nearly all actives have a fitted effect of over 65% in size; further: potency means the concentration at half of the fitted maximal effect
Procedure, shortened: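 One-hour, room-temperature, dark incubation of compound with 4 uM MSTI in PBS (pH 7.4, 2% DMSO) precedes a fluorescence read at 525 nm excitation, 598 nm emission; Hill-equation fitting yields concentration-response values.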

O=C(NC(NC(=S)Nc1ccc(F)c([N+](=O)[O-])c1)C(Cl)(Cl)Cl)C(c1ccccc1)c1ccccc1 (stereo unspecified)
inactive: Potency [1] | Potency [2] | outcome [3] | Potency [6] | Potency [7] | Potency [8] | Potency [9] | Potency (CASKI) | Potency (Es-2) | Potency (HeLa) | Potency (Hek293T) | Potency (JEG-3) | Potency (OV90) | Potency (PA-1) | Potency (Tov-21-G) | Potency (Tov112D)
active: Potency [4] 5.41 µM and 16.4 µM | Potency [5] 20.6 µM

C=C1[C@@H](C2=CC(=O)OC2)CC[C@@]2(O)[C@@H]1CC1[C@H]2CC[C@@H]2C[C@@H](O[C@H]3O[C@@H](C)[C@@H](O[C@@H]4O[C@H](CO[C@@H]5O[C@H](CO)[C@@H](O)[C@H](O)[C@H]5O)[C@@H](O)[C@H](O)[C@H]4O)[C@H](OC)[C@H]3O)CC[C@]12C (stereo partly specified)
active: Potency [4] 1.94 µM | Potency (C33A) 3.55 µM | Potency (Tov-21-G) 3.16 µM | Potency (Tov112D) 2.24 µM
inactive: Potency [1] | Potency [2] | outcome [3] | Potency [6] | Potency [7] | activity change, negative = inhibition [8] 0.528% [at 11.6 µM] | activity, negative = inhibition [9] -0.15% [at 11.6 µM] | activity change, negative = cytotoxicity (CASKI) -6.72% [at 11.6 µM] | activity change, negative = cytotoxicity (OV90) -0.0855% [at 11.6 µM]

COc1ccc2c(c1)C[C@H](C(=O)Nc1ccc(-c3cn[nH]c3)cc1OCCN(C)C)CO2
active: Potency [4] 0.291 µM | Potency [5] 0.164 µM
inactive: Potency [1] | Potency [2] | outcome [3] | Potency [6] | Potency [8] | Potency [10] | Potency [9] | Potency (C33A) | Potency (CASKI) | Potency (Es-2) | Potency (Hek293T) | Potency (JEG-3) | Potency (OV90) | Potency (PA-1) | Potency (Tov-21-G) | Potency (Tov112D)

COc1cc(O)ccc1OCCNCC(O)COc1cccc2[nH]c3ccccc3c12 (stereo unspecified)
inactive: Potency [1] | Potency [2] | outcome [3] | Potency [6] | Potency [7] | Potency [8] | Potency [9] | Potency (C33A) | Potency (CASKI) | Potency (Es-2) | Potency (HeLa) | Potency (Hek293T) | Potency (JEG-3) | Potency (OV90) | Potency (PA-1) | Potency (Tov-21-G) | Potency (Tov112D)
active: Potency [4] 20.5 µM

C=C(C)C(=O)O[C@H]1[C@H]2C(=C)C(=O)O[C@@H]2C[C@@H](C)/C=C\C(=O)[C@](C)(O)[C@@H]1OC(C)=O
active: Potency (C33A) 11.2 µM | Potency (Es-2) 11.2 µM | Potency (JEG-3) 10 µM | Potency (PA-1) 10 µM | Potency (Tov-21-G) 7.94 µM
inactive: Potency [1] | Potency [2] | outcome [3] | Potency [5] | Potency [6] | Potency [7] | Potency [8] | Potency [9]

C=C1CC[C@@H]2[C@](C)(CO)[C@H](O)CC[C@@]2(C)[C@@H]1C/C=C1/C(=O)OC[C@@H]1O
inactive: Potency [1] | Potency [2] | outcome [3] | Potency [7] | Potency [8] | Potency [10] | Potency [9] | Potency (Es-2) | Potency (HeLa) | Potency (JEG-3) | Potency (OV90)

COCCOCCOc1ccc(C2=N[C@@](C)(C(=O)O)CS2)c(O)c1
active: Potency [5] 10.3 µM | Potency [10] 0.377 µM
inactive: Potency [1] | outcome [3] | Potency [6] | Potency [7] | Potency [8] | Potency [9] | Potency (C33A) | Potency (CASKI) | Potency (Es-2) | Potency (HeLa) | Potency (Hek293T) | Potency (JEG-3) | Potency (Tov-21-G)
